Among the data in PubChem BioAssay AID1671190 (National Center for Advancing Translational Sciences (NCATS), 2021) are Potency values, retold here.

Screen size: about 580,000 compounds; about 6,100 (1.1%) were called active. Entries that show only a call come without a potency. About 15% were inconclusive and are not listed. This is one part of a sample in which actives are shown more often than they occur. The call rests on the fitted dose curve; in most records, active means well fitted inhibition curve with a large enough effect; inconclusive means small, poorly fitted or top-dose-only effect, or another doubt; inactive means no such curve, though single readings can be large or run the other way.
Potency means the concentration at half of the fitted maximal effect.

Sequence of Polyunsaturated fatty acid lipoxygenase ALOX12 (Homo sapiens) (P18054 whole entry, looked up): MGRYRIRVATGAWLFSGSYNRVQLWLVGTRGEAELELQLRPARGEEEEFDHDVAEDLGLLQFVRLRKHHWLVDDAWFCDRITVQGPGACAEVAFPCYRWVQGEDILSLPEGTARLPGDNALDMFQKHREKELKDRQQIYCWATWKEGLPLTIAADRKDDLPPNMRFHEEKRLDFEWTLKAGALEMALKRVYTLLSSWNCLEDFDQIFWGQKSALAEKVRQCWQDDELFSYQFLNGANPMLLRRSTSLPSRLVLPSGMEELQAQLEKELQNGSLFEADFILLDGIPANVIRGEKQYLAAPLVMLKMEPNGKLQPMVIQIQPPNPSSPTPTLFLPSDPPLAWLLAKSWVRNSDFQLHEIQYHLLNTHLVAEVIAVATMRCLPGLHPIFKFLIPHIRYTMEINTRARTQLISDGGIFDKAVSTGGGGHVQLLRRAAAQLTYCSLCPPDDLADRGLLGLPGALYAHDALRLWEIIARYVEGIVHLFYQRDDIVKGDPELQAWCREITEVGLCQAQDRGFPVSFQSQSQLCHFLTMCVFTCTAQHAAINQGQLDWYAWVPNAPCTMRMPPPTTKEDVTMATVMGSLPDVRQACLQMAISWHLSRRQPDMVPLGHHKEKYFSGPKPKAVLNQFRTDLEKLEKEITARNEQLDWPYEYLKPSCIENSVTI

The assay has as its target Polyunsaturated fatty acid lipoxygenase ALOX12 (Homo sapiens) (UniProt P18054). In words: Primary qHTS assay for inhibitors of human arachidonate 12S-lipoxygenase (ALOX12): Round 2. The following applies: purified 12hLO, xylenol orange hydroperoxide absorbance; series mostly up to 108 µM. The essentials:
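Hydroperoxide product was detected by ferrous iron/xylenol orange as the 573 to 405 nm absorbance ratio. Arachidonic acid at 40 uM (final) was turned over for 30 min at room temperature by 150 nM human 12hLO, pH 7.0 Hepes buffer, after 15 min compound preincubation.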
(In general: Quantitative high-throughput screening tests each substance at several concentrations.)
With `Cc1cccc(NC(=O)c2ccc3nc(C(C)C)oc3c2)c1C`, the Potency entry was “inactive”. The figure for `CCCCc1c/c(=N\O)oc2cc3occ(C)c3cc12` is 17.8 µM (active); for `CSCCC(=O)NCc1ccccc1F` it is “inactive”. The entry for `Cc1occc(=O)c1OCc1noc(C(=O)NCc2ccc(Cl)cc2)n1` is “inactive”. The same measure for `O=C(CCN1CCN(C/C=C/c2ccccc2)CC1)Nc1cccc(F)c1`: “inactive”; for `COc1ccc(S(=O)(=O)N2CCC(C(=O)Nc3cccc(C)c3)CC2)c2cccnc12`: “inactive”. With `O=C(O/N=C1\CCCc2oc3c(c21)CCCC3)c1ccc(Cl)c(Cl)c1`, the Potency result was “inactive”. The entry for `CO[C@@H]1COCC[C@H]1NC(=O)CCCc1nc(-c2ccccc2C)no1` is “inactive”.

Consider `COc1ccc2nc(N3CCCC(O)C3)c(C#N)cc2c1` (stereo not drawn), for which the Potency was 50.1 µM (active).

For `Cc1ccccc1-n1cnnc1SCC(=O)NC(C)c1cccc2ccccc12` (stereo not drawn), the Potency entry was “inactive”.

As to `CCOc1ccc(CNC(=O)c2cc(-c3ccc(Cl)s3)nc3ccccc23)cc1`, the Potency result was “inactive”. The entry for `CCCn1nc(C(=O)N(CCOC)Cc2cccs2)c2ccccc2c1=O` is “inactive”; for `COc1ccc(C2/C(=C(/O)c3ccc(OC(C)C)cc3)C(=O)C(=O)N2CCCN2CCOCC2)cc1` (stereo not drawn) it is “inactive”.

For `CCCN(C)C(=O)CCC[C@H]1NC[C@@H]2C[C@H]1CN(Cc1ccccc1)C2`, the Potency result was “inactive”.

`CCOc1cc(-c2ccc(O)c(OC)c2)cc(=O)c2c(C)oc(C)c12`: the Potency is 7.08 µM (active). The same measure for `CC1=C(C)CC(C(=O)NCCN2CCOCC2)C(C(=O)O)C1` (stereo not drawn): “inactive”; for `CC1CCCCN1C(=O)Cn1c(=O)oc2cc(S(=O)(=O)N3CCCCC3)ccc21` (stereo not drawn): “inactive”. The same measure for `COc1cc(/C=C/c2ccc(/C=C/c3cc(OC)c(OC)c(OC)c3)cc2)cc(OC)c1OC`: “inactive”. The same measure for `O=C(CCN1CCCCC1)Nc1ccc(F)c(F)c1`: “inactive”; for `CC1(C)Cc2ccccc2-c2[nH]c(=S)[nH]c(=O)c21`: 7.94 µM (active).

Consider `COC(=O)C1=C(C)N(C)C(C)=C(C(=O)OC)C1c1cccc(Br)c1`, for which the Potency entry is “inactive”. Take `O=C(CSc1nc(CN2CCOCC2)nc2ccccc12)N1CCN(Cc2ccccc2)CC1`: the Potency result is “inactive”. The entry for `CCn1cc(CN2CCC(N3CC(OCC4CC4)C34CCCCC4)CC2)cn1` (stereo not drawn) is “inactive”; for `COc1ccc(-c2nc(CSCC(=O)N(C)c3ccccc3)co2)cc1` it is “inactive”; for `C=CCOc1cccc(C2C(C(=O)c3ccc(C)o3)=C(O)C(=O)N2CCN2CCOCC2)c1` (stereo not drawn) it is “inactive”.

With `Cn1cc(C(=O)N2CCC(C(N)=O)CC2)c2ccccc21`, the Potency result was “inactive”. The same measure for `CCOc1ccc(NC(=O)C(=O)c2c[nH]c3ccccc23)cc1`: “inactive”. The same measure for `CC(C)c1noc(-c2cn(C3CCN(C(=O)COc4ccc(F)cc4)CC3)nn2)n1`: “inactive”; for `COc1cc(C2C(C(=O)c3ccco3)=C(O)C(=O)N2c2cc(C)on2)ccc1OCc1ccccc1` (stereo not drawn): “inactive”. The entry for `CCc1ccccc1NC(=O)CSc1nc2ccccc2nc1C` is “inactive”. Regarding `CCOc1ccc(OCC)c(NS(=O)(=O)c2ccc3[nH]c(=O)ccc3c2)c1`, the Potency result was “inactive”. The entry for `COc1cccc(C2C(C#N)=C(N)OC3=C2S(=O)(=O)N(C)c2ccccc23)c1OC` (stereo not drawn) is “inactive”. The same measure for `O=C(NCC1CCN(c2cc(-c3ccc(Cl)cc3)[nH]n2)CC1)c1ccc2nc[nH]c2c1`: “inactive”; for `Cc1ccc(S(=O)(=O)/N=C(/NC(=S)Nc2c(C)n(C)n(-c3ccccc3)c2=O)c2ccccc2)cc1`: 28.2 µM (active).

In the case of `Fc1ccc(N/N=C/c2cccc(/C=N/Nc3ccc(F)cc3F)c2)c(F)c1`, the Potency entry is “inactive”. The same measure for `Cc1ccc(C(C)NC(=O)CCc2nc(C(C)C)no2)o1` (stereo not drawn): “inactive”; for `CCCc1noc(-c2ccn3c(CNC(=O)c4ccc(N(C)C)cc4)nnc3c2)n1`: 44.7 µM (active). As for `Cc1ccc([S+](=O)([O-])N2CCC3(CC2)CC(=O)N(c2ccccc2)c2ccccc2O3)cc1`, the Potency entry is “inactive”. The entry for `Cc1ccc([C@H]2N[C@]3(CCCN(Cc4ccccc4)C3=O)[C@H]3C(=O)N(Cc4ccccc4)C(=O)[C@@H]23)cc1` is “inactive”; for `CCCCc1noc(CSc2cc(C(N)=O)c3ccccc3n2)n1` it is “inactive”. For the compound `O=C(NCCc1ccc(Cl)cc1)C1CCCN1C(=O)NCc1ccccc1` (stereo not drawn), the Potency result was “inactive”. The same measure for `NC(=O)C1CCN(C(=O)c2ccc3c(=O)n(Cc4cccc(Br)c4)c(=S)[nH]c3c2)CC1`: 44.7 µM (active); for `CC(C)C(=O)Nc1cc(Cl)ccc1Cl`: “inactive”. The figure for `Cc1ccc(CN2CCC3(Cc4ccccc4CNC3=O)C2)cc1` (stereo not drawn) is 28.2 µM (active); for `CCCCN1C(SCC(=O)N2CCCC2)=NS(=O)(=O)c2ccccc21` it is “inactive”. Consider `O=C(COc1ccc2ccccc2c1)Nc1nc2n(n1)C(c1ccc(Cl)cc1)CC(=O)N2` (stereo not drawn), for which the Potency entry is “inactive”. In the case of `O=C(CCc1ncc(-c2ccccc2)o1)Nc1nc2ccccc2s1`, the Potency entry was “inactive”. The same measure for `C[N+]1(CCNC(=O)/C=N/O)CCCCC1`: 6.31 µM (active); for `CC(=O)c1c(SCC(=O)Nc2ccc(F)cc2)nc(=O)[nH]c1C`: “inactive”; for `CC(C)(C)NC(=O)C(CCc1ccccc1)n1c(=O)c(-c2ccccc2)nc2ccccc21` (stereo not drawn): “inactive”.

Consider `O[C@@H]1C[C@H](c2ccccc2)N(Cc2cccs2)C[C@H]1n1cc(C2CC2)nn1`, for which the Potency entry is “inactive”.

As for `N#CCCn1cc(C(=O)CN2C(=O)NC3(CCOc4ccccc43)C2=O)c2ccccc21` (stereo not drawn), the Potency entry is “inactive”. The same measure for `Cc1cc(CN2CCN(Cc3nc(C(C)(C)C)no3)CC2)no1`: “inactive”; for `O=C(/C=C(O)/C=C/c1ccc(O)cc1)/C=C/c1ccc(O)cc1`: 28.2 µM (active). As for `CCCCCCCC[n+]1cccc(C(=O)N2c3c(nc(N)[nH]c3=O)NC(C)C2C)c1` (stereo not drawn), the Potency is 44.7 µM (active). Regarding `NNc1nc2c(Cl)cccc2s1`, the Potency is 17.8 µM (active). The same measure for `CCC(C)C(NC(=O)NCc1ccc(C)cc1)C(=O)O` (stereo not drawn): “inactive”.

Consider `Cn1nc(C(C)(C)C)cc1NC(=O)c1cccc(F)c1`, for which the Potency entry was “inactive”. The same measure for `CCOC(CNC(=O)c1ccc2c(c1)ncn2-c1cccc(C)c1)OCC`: “inactive”; for `O=C(CN1CCN(S(=O)(=O)c2cccc(Cl)c2)CC1)N1CCCCC1`: “inactive”.

Turning to `O=C(Cc1ccccc1F)NC(c1ccc2c(c1)CCC2)c1cccs1` (stereo not drawn), the Potency entry is “inactive”. Take `CCN1C(=O)COc2ccc(NC(=O)c3cc(=O)c4cc(Cl)c(C)cc4o3)cc21`: the Potency entry was “inactive”. In the case of `CCN(CC)S(=O)(=O)c1ccc(N2CCOCC2)c(NC(=O)CC2CCCC2)c1`, the Potency entry was “inactive”.

Turning to `O=C([C@@H]1C[C@H](F)CN1C(=O)Nc1cc(F)cc(F)c1)N1CCCCC1`, the Potency entry is “inactive”. Regarding `C/C(=N/NC(=O)c1ccc(Br)o1)c1ccc(C)o1`, the Potency entry was “inactive”.

Take `COC(=O)[C@H](Cc1ccc(OC)cc1)NC(=O)[C@H]1CN(C(=O)c2ccc(N(C)C)cc2)CCN1S(=O)(=O)c1ccccc1`: the Potency result is “inactive”. The same measure for `CNC(=O)c1ccc(-c2nc(CN3CCN(C(=O)Nc4ccc(C)c(C)c4)CC3)c(C)o2)cc1`: “inactive”; for `CCS(=O)(=O)NCC1(COc2ccc(C(F)(F)F)cn2)C[C@@H](O)[C@@H](O)C1` (stereo partly drawn): 12.6 µM (active); for `CCCCn1c2ccccc2c2nnc(SCc3ccc(F)cc3)nc21`: “inactive”. Regarding `CCNC(=O)[C@@H]1CCCN1[C@@H](C(=O)NC)c1ccccc1OC`, the Potency entry is “inactive”. The same measure for `CC(=O)C1=C(O)C(=O)N(c2ccc(Br)cc2)C1c1ccc([N+](=O)[O-])cc1` (stereo not drawn): 31.6 µM (active); for `COc1ccc(NC(=O)c2nn(C)c(=O)c3ccccc23)cc1OC(F)F`: “inactive”; for `CC(C)(C)c1ccc(/C=C/C(=O)NC2CCS(=O)(=O)C2)cc1` (stereo not drawn): “inactive”. Turning to `Cc1nc(-c2ccc(OC(F)(F)F)cc2)sc1C(=O)N1CCCC1`, the Potency entry is “inactive”. The same measure for `CC1=C(C(=O)OC(C)C)C(c2ccncc2)c2c(nc(SCc3ccccc3)[nH]c2=O)N1` (stereo not drawn): “inactive”; for `O=S1(=O)CC(N2CCN(CCO)CC2)CN1Cc1cn(Cc2ccc(Cl)cc2)nn1` (stereo not drawn): 25.1 µM (active); for `O=C(COc1ccc2c(c1)CCC2)N(Cc1nc2ccccc2c(=O)[nH]1)CC1CCCO1` (stereo not drawn): “inactive”. The entry for `Cc1ccc(C)c(NC(=O)N2CCCC2c2ccco2)c1` (stereo not drawn) is “inactive”.

With `CC(c1ccc(S(N)(=O)=O)cc1)N(C)C(=O)CCc1ncc(-c2ccc(Cl)cc2)o1` (stereo not drawn), the Potency result is “inactive”. The same measure for `O=C1CCN(C(=O)C2CCN(C(=O)C3COc4ccccc4O3)CC2)CCCCCCN1` (stereo not drawn): “inactive”; for `O=C1NS(=O)(=O)c2ccccc21`: 12.6 µM (active). The same measure for `O=C1C(=O)N(CCCN2CCOCC2)C(c2ccc([N+](=O)[O-])cc2)/C1=C(\O)c1ccc2c(c1)OCCO2` (stereo not drawn): “inactive”; for `COc1ccc(CN(C(=O)CSc2nnc(-c3ccc(OC)c(OC)c3)o2)c2ccc(F)cc2)cc1`: “inactive”.

Regarding `Cc1c(Cl)cccc1NC(=S)NCCSc1ccc(Cl)cc1`, the Potency result is “inactive”.

In the case of `CCOc1ccc(NC(=O)c2ccc(Cl)cc2)c2cccnc12`, the Potency result is “inactive”.

Take `CN1CCCN(S(=O)(=O)c2ccc3c(c2)CCC3)c2ccccc21`: the Potency entry is “inactive”. Consider `Cn1cc(CN2CCOC[C@H](Oc3ccc(S(C)(=O)=O)cc3)C2)c2ccccc21`, for which the Potency entry was “inactive”. The entry for `CCOc1ccc(C(=O)N2CCC(c3n[nH]c(=O)n3-c3ccccc3)CC2)cc1OCC` is “inactive”; for `Cn1c(SCC(=O)N2CCc3ccccc32)nnc1-c1ccc(F)cc1` it is “inactive”; for `CC1CCN(c2nc3ccccc3nc2C(C#N)S(=O)(=O)c2cccc(Cl)c2)CC1` (stereo not drawn) it is 11.2 µM (active).

Turning to `Cc1ccc(CN2CCN(C(=O)CCC[C@H]3NC[C@@H]4C[C@H]3CN(Cc3ccccc3)C4)CC2)cc1`, the Potency entry was “inactive”.

With `Cc1noc(C)c1CS(=O)(=O)c1cc(Cl)ccc1Cl`, the Potency result is “inactive”. Turning to `Cc1ccccc1C(=O)Nc1ccc2c(c1)nc(CCn1ccccc1=O)n2C`, the Potency entry is “inactive”. The same measure for `Cc1ccc(-n2ncc3c(NNC(=O)C4CCCCC4)ncnc32)cc1`: “inactive”; for `CC1(C)NC(=O)N(CCCC(=O)Nc2cccc3cccnc23)C1=O`: “inactive”; for `CNC(=O)[C@@H](Cc1ccccc1)N1CCC[C@H]1C(=O)N1CCC1`: 22.4 µM (active). The entry for `CCN1CCN(C(=O)c2cc3cc(Cl)cc(Cl)c3oc2=O)CC1` is “inactive”; for `CC(C)(C)c1ccc(C(=O)NCC(c2ccco2)S(=O)(=O)c2ccc(F)cc2)cc1` (stereo not drawn) it is “inactive”; for `NCC(=O)N1CCCC2(Cc3ccccc3CN2C(=O)c2cccc(Cl)c2)C1` (stereo not drawn) it is “inactive”. The figure for `Cc1csc(NC(=S)Nc2cccc(Cl)c2)n1` is 8.91 µM (active); for `COc1ccc(CC(=O)NC(CCSC)c2nc3ccccc3[nH]2)cc1` (stereo not drawn) it is “inactive”.

Regarding `O=C(CN(Cc1ccccc1)C(=O)c1ccc2c(c1)OCCO2)NCc1ccc2c(c1)OCO2`, the Potency result was “inactive”. The same measure for `Cc1csc2nc(COc3ccc(NC(=O)COc4ccccc4)cc3)cc(=O)n12`: “inactive”.
